Inconclusive results are not listed. The source made the active and inactive calls. Calls follow the shape of the dose curve; as a rule, active = well fitted cell-killing curve with a large enough effect; inconclusive = small, poorly fitted or top-dose-only effect, or effect the other way; inactive = flat fitted curve, though single readings scatter. Where a SMILES comes first, the peptide text is derived from it. The star is where a group is joined. Hexanoyl = CCCCCC(=O)*
How the values were obtained:
Assay in all cases: Primary qHTS to identify gynecologic anti-cancer compounds using libraries of approved drugs and bioactive compounds (AID 1345084); also: nearly all actives have a fitted effect of over 55% in size
C33A = conditions: Gynecologic cancer cell panel viability, ATPlite luminescence, 48 h; series mostly up to 57.5 µM
Procedure, shortened: (§1)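 Five-point cytotoxicity, 48 h drug exposure at 37 C, 5% CO2, on cells seeded 16 h beforehand. ATP content read by ATPlite luminescence.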

CAOV3 = conditions: Gynecologic cancer cell panel viability, ATPlite luminescence, 48 h; series mostly up to 57.5 µM
Procedure, shortened: as §1

CASKI = conditions: Gynecologic cancer cell panel viability, ATPlite luminescence, 48 h; series mostly up to 57.5 µM
Procedure, shortened: as §1

Es-2 = conditions: Gynecologic cancer cell panel viability, ATPlite luminescence, 48 h; series mostly up to 57.5 µM
Procedure, shortened: as §1

HeLa = conditions: Gynecologic cancer cell panel viability, ATPlite luminescence, 48 h; series mostly up to 57.5 µM
Procedure, shortened: as §1

Hek293T = conditions: Gynecologic cancer cell panel viability, ATPlite luminescence, 48 h, control line for the selectivity index; series mostly up to 57.5 µM
Procedure, shortened: as §1

JEG-3 = conditions: Gynecologic cancer cell panel viability, ATPlite luminescence, 48 h; series mostly up to 57.5 µM
Procedure, shortened: as §1

OV90 = conditions: Gynecologic cancer cell panel viability, ATPlite luminescence, 48 h; series mostly up to 57.5 µM
Procedure, shortened: as §1

PA-1 = conditions: Gynecologic cancer cell panel viability, ATPlite luminescence, 48 h; series mostly up to 57.5 µM
Procedure, shortened: as §1

SKOV3 = conditions: Gynecologic cancer cell panel viability, ATPlite luminescence, 48 h; series mostly up to 57.5 µM
Procedure, shortened: as §1

Tov-21-G = conditions: Gynecologic cancer cell panel viability, ATPlite luminescence, 48 h; series mostly up to 57.5 µM
Procedure, shortened: as §1

Tov112D = conditions: Gynecologic cancer cell panel viability, ATPlite luminescence, 48 h; series mostly up to 57.5 µM
Procedure, shortened: as §1
% is scaled to controls: 0 for no effect and ±100 for the full control effect.

CC1CC2OCC3(O)CCC(O)C(C14CC(c1ccoc1)OC4=O)C23CO (configuration not stated)
inactive: Potency (C33A) | Potency (CAOV3) | outcome (CASKI) | Potency (Es-2) | Potency (HeLa) | Potency (Hek293T) | Potency (JEG-3) | Potency (OV90) | Potency (PA-1) | Potency (SKOV3) | Potency (Tov-21-G) | Potency (Tov112D)

CCCCCC(=O)N1CCC[C@H]1C(=O)N[C@@H](Cc1ccc(O)cc1)C(=O)OC (Hexanoyl-Pro-Tyr-OMe)
inactive: Potency (C33A) | Potency (CAOV3) | outcome (CASKI) | Potency (Es-2) | Potency (HeLa) | Potency (Hek293T) | Potency (JEG-3) | Potency (OV90) | Potency (PA-1) | Potency (Tov-21-G) | Potency (Tov112D)

COc1cc(O)c2c(c1)C1(OC2=O)C(C)=CC(=O)C1O (configuration not stated)
inactive: Potency (C33A) | Potency (CAOV3) | outcome (CASKI) | Potency (Es-2) | Potency (HeLa) | Potency (Hek293T) | Potency (JEG-3) | Potency (OV90) | Potency (PA-1) | Potency (Tov-21-G) | Potency (Tov112D)

COc1cc(C)c(C(=O)O[C@@H]2[C@H](O)[C@@H](CO)O[C@H]2n2ccc(=O)[nH]c2=O)c(OC)c1
inactive: Potency (C33A) | Potency (CAOV3) | outcome (CASKI) | Potency (Es-2) | Potency (HeLa) | Potency (Hek293T) | Potency (JEG-3) | Potency (OV90) | Potency (PA-1) | Potency (SKOV3) | Potency (Tov-21-G) | Potency (Tov112D)

CC(=O)O[C@H]1C[C@@]2(C)[C@@H](CC[C@H]3[C@@]4(C)C=CC(=O)[C@@H](C)[C@@H]4[C@H](OC(C)=O)C(=O)[C@@]32C)/C1=C(\CCC=C(C)C)C(=O)O
inactive: Potency (C33A) | Potency (CAOV3) | outcome (CASKI) | Potency (Es-2) | Potency (HeLa) | Potency (Hek293T) | Potency (JEG-3) | Potency (OV90) | Potency (PA-1) | Potency (SKOV3) | Potency (Tov-21-G) | Potency (Tov112D)

C/C(=C/CO)CC[C@H]1[C@]2(C)C[C@H](O)CC(C)(C)[C@H]2CC[C@]1(C)O
inactive: Potency (C33A) | Potency (CAOV3) | outcome (CASKI) | Potency (Es-2) | Potency (HeLa) | Potency (Hek293T) | Potency (JEG-3) | Potency (OV90) | Potency (PA-1) | Potency (SKOV3) | Potency (Tov-21-G) | Potency (Tov112D)

C/C(CO)=C1/CCC23COC(C2)C(O)(C(=O)O)CCC13 (configuration not stated)
inactive: Potency (C33A) | Potency (CAOV3) | outcome (CASKI) | Potency (Es-2) | Potency (HeLa) | Potency (Hek293T) | Potency (JEG-3) | Potency (OV90) | Potency (PA-1) | Potency (Tov-21-G) | Potency (Tov112D)

C/C=C(\C)C(=O)OC[C@H]1O[C@@H](O[C@H]2[C@@H](O[C@H]3O[C@H](CO)[C@@H](O)[C@H](O)[C@H]3O[C@@H]3O[C@H](CO)[C@@H](O)[C@H](O)[C@H]3O)O[C@H](COC(=O)/C(C)=C/C)[C@@H](O)[C@@H]2O)[C@H](O)[C@@H](O)[C@@H]1O
inactive: activity change, negative = cytotoxicity (C33A) 7.95% [at 11.6 µM] | activity change, negative = cytotoxicity (CAOV3) 13.6% [at 11.6 µM] | activity change, negative = cytotoxicity (CASKI) -6.51% [at 11.6 µM] | activity change, negative = cytotoxicity (Es-2) -0.184% [at 11.6 µM] | activity change, negative = cytotoxicity (HeLa) -3.59% [at 11.6 µM] | activity change, negative = cytotoxicity (Hek293T) 2.97% [at 11.6 µM] | activity change, negative = cytotoxicity (JEG-3) -0.345% [at 11.6 µM] | activity change, negative = cytotoxicity (OV90) 4.16% [at 11.6 µM] | activity change, negative = cytotoxicity (PA-1) 4.96% [at 11.6 µM] | activity change, negative = cytotoxicity (Tov-21-G) -10% [at 11.6 µM] | activity change, negative = cytotoxicity (Tov112D) -8.88% [at 11.6 µM]

From PubChem BioAssay (NCATS)
